Laboratory results published in PubChem BioAssay (NCI).
About 83,000 compounds went through this panel and 20% of them were active in at least one assay; those are over-represented in the sample as a whole.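 A percent growth of 40 corresponds to 60% growth inhibition; 0 means no net growth; -100 means all cells died. Active threshold: below 10.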 A number with no mark means an inactive call. The source made the active and inactive calls.

Each compound was assayed on K-562 leukemia (assay: NCI-60 one-dose screen, 48 h (100 = growth as untreated, 0 = no growth, -100 = all killed)). Settings: 10 µM unless noted.
`COc1cc(C=O)ccc1OC1OC(COC(C)=O)C(OC(C)=O)C(OC(C)=O)C1OC(C)=O` (stereo not given) showed a growth of 116%. For `CC1=CCC(OC(=O)C(C)(O)CCC(O)(C(=O)OC2(C)C=CC(O)(C(C)C)CC2)C(C)C)(C(C)C)CC1` (stereo not given), the growth was 105%. Compound `CC(=O)Nc1cccc(-c2ccc3c(c2)NC(=O)/C3=C\c2ccc[nH]2)c1` has a growth of 12.3%. Work on `CC(C)(C)c1ccc(NS(=O)(=O)c2ccc3nc(NC(=O)c4cnccn4)[nH]c3c2)cc1` yielded a growth of 15.7%. For `CC(C)(C)c1cc(/C=N/NC(=O)c2ccccc2NC(=O)c2cccs2)c(O)c(C(C)(C)C)c1`, the growth was 13.1%. With `C#CCNC(=O)[C@H](Cc1ccccc1)NC(=O)[C@]12CC[C@@H](C(=C)C)[C@@H]1[C@H]1CC[C@@H]3[C@@]4(C)CCC(=O)C(C)(C)[C@@H]4CC[C@@]3(C)[C@]1(C)CC2` the growth was 31.8%. With `CCCCCCNC(=O)Oc1ccc(/C(=C(\C)c2ccccc2)c2ccc(OCCCN(C)C)cc2)cc1` the growth was 3.9% (active). `CC(=O)Nc1ccc(-c2ccc3c(c2)NC(=O)/C3=C\c2ccc[nH]2)cc1` gave a growth of 96.1%. For `CCCCOc1ccc(/C=N/Nc2cc(C)nc3ccc(Br)cc23)cc1`, the growth was -2.5% (active). With `COc1cc(/C(C)=C(\c2ccc(Cl)cc2)c2ccc(OCCN(C)C)cc2)ccc1F` the growth was 8.38% (active). `O=C(/C=C/c1ccc(Cl)cc1)c1ccc(NC(=O)N2CCN(c3cc4c(cc3F)c(=O)c(C(=O)O)cn4C3CC3)CC2)cc1` showed a growth of 65%. In the case of `O=C(c1nc2ccccc2[nH]1)C1C(c2ccc(Cl)cc2)C2CC3CCCC[C@H]3N2[C@@]12C(=O)Nc1cc(Cl)ccc12` (stereo not given in full), the growth is reported as 29%. Work on `O=C(NCCNc1nccc(-c2c(-c3cccc(F)c3)nc3sccn23)n1)c1ccc(Cl)cc1` yielded a growth of 54.4%. In the case of `O=C(CCN1CCCC1)Nc1ccc2c(NCCCc3ccccc3)c3ccccc3nc2c1`, the growth is reported as -7.07% (active). `N#CC1=C(/N=C/c2ccccc2)Oc2c(ccc3ccccc23)C1c1ccc([N+](=O)[O-])cc1` (stereo not given) gave a growth of 90.7%. `Brc1ccc(Nc2csc(-c3ccccn3)n2)cc1` gave a growth of 84.5%. For `COc1cc(/C(C)=C(\c2ccc(Cl)cc2)c2ccc(OCCN3CCCC3)cc2)ccc1F`, the growth was 3.65% (active). `CC(=O)N1c2ccccc2NC2=C(C(=O)NC2(C)C)C1c1ccco1` (stereo not given) showed a growth of 77.1%. Work on `CCOC(=O)CSc1nc2ccccc2c(=O)n1Cc1ccc(S(N)(=O)=O)cc1` yielded a growth of 97.1%. `CCCCOc1ccc(/C(C)=N/Nc2cc(C)nc3ccc(Br)cc23)cc1` showed a growth of 15.7%. Work on `COc1cc2c(c(O)c1Cl)C(=O)c1c(O)cc(C[C@H](C)O)cc1[C@H]2[C@H]1c2cc(C[C@H](C)O)cc(O)c2C(=O)c2c1cc(OC)c(Cl)c2O` yielded a growth of 11.7%. Work on `O=C(c1ccccc1)N1N=C(c2ccc(-n3ccc(C(F)(F)F)n3)c(F)c2)CC1c1ccc[nH]1` (stereo not given) yielded a growth of 96.5%. For `O=C(Nc1ccc(-c2ccc3c(c2)NC(=O)/C3=C\c2ccc[nH]2)cc1)NC1CC1`, the growth was 92.5%. Work on `O=c1ccc(-c2nc(N3CCOCC3)c3ccccc3n2)c[nH]1` yielded a growth of 116%. `COc1cc(/C=C\C(=O)O)ccc1OCc1ccccc1` gave a growth of 126%. In the case of `COc1ccc(C(C)=O)c(OC)c1`, the growth is reported as 118%. Compound `NC1=NN=C(N)C1=Cc1cc2ccccc2n2nnnc12` has a growth of 92.9%. For `C=C1C(=O)O[C@H]2[C@H]1CC/C(CNC(=O)/C=C/c1cccc(OC)c1)=C\CC[C@@]1(C)O[C@@H]21`, the growth was 3.75% (active). With `CNC(=O)c1cc(Cn2nc(C)c(NC(=O)Nc3ccc(Cl)c(C(F)(F)F)c3)c2C)ccn1` the growth was 112%. Work on `Cc1ccc(/C=N/NC(=O)CSc2nc3ccccc3c(=O)n2Cc2ccc(S(N)(=O)=O)cc2)cc1` yielded a growth of 63.3%. `O=C(Cc1ccc(/C=C/C(=O)c2ncc[nH]2)cc1)Nc1ccc(Cl)cc1` was tested, and the growth was 8.02% (active). `CCCOC(=O)N[C@H]1CCc2c(Cl)c(OC)c(OC)c(OC)c2-c2ccc(SC)c(=O)cc21` was tested, and the growth was 9.67% (active). Compound `O=S(=O)(NCCCNc1nccc(-c2c(-c3cccc(O)c3)nc3occn23)n1)c1ccc(Cl)cc1` has a growth of 55.6%. `COc1cc2c(=O)n(CCN(C)C)c3c4cc5c(cc4ccc3c2cc1OC)OCO5` gave a growth of 12.1%. For `C=CC(=O)N[C@@H](/C=C/C(=O)OCC)Cc1ccc(-c2cc(Cl)cc(Cl)c2)cc1`, the growth was 8.57% (active).
